# Reference: article PMC11006913
# Changes are numbered by the printed parent chain.
# What was measured:
# Experiment in all cases: PBM; 200 nM protein, PBS
# Settings in all cases: dsDNA, one strand shown
# CRX [1] = molecular target: CRX (Homo sapiens, UniProt O43186 26-111)
# CRX [2] = molecular target: CRX (Homo sapiens, UniProt O43186 26-111, E42D)
# CRX [3] = molecular target: CRX (Homo sapiens, UniProt O43186 26-111, R41L)
# NKX2-4 [4] = molecular target: T1, NKX2-4 (Homo sapiens, UniProt Q9H2Z4 175-261, P217L)
# T1 sequence: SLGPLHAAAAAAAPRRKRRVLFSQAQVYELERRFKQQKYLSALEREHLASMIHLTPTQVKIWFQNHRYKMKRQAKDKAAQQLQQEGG
# VENTX [5] = molecular target: T2, VENTX (Homo sapiens, UniProt O95231 78-163, R121Q)
# T2 sequence: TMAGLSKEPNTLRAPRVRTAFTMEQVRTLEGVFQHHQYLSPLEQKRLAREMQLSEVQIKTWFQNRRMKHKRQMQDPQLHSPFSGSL
# HOXB9 [6] = molecular target: HOXB9 (Homo sapiens, UniProt P17482 171-250, T197M)
# Chain of HOXB9 (Homo sapiens, UniProt P17482 171-250, T197M) (P17482 171-250 T197M): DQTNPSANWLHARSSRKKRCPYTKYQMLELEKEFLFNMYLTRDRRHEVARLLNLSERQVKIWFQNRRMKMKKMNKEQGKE
# VENTX [7] = molecular target: T3, VENTX (Homo sapiens, UniProt O95231 78-163)
# T3 sequence: T2 sequence with Q44R
# NKX2-4 [8] = molecular target: T4, NKX2-4 (Homo sapiens, UniProt Q9H2Z4 175-261, T231S)
# T4 sequence: T1 sequence with L43P, T57S
# VENTX [9] = molecular target: T5, VENTX (Homo sapiens, UniProt O95231 78-163, Y115F)
# T5 sequence: T2 sequence with Y38F, Q44R
# NKX2-4 [10] = molecular target: T6, NKX2-4 (Homo sapiens, UniProt Q9H2Z4 175-261)
# T6 sequence: T1 sequence with L43P
# HOXB9 [11] = molecular target: HOXB9 (Homo sapiens, UniProt P17482 171-250)
# Chain of HOXB9 (Homo sapiens, UniProt P17482 171-250) (P17482 171-250): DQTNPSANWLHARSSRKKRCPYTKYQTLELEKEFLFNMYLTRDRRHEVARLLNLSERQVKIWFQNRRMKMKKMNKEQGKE
# NKX2-4 [12] = molecular target: T7, NKX2-4 (Homo sapiens, UniProt Q9H2Z4 175-261, R246Q)
# T7 sequence: T1 sequence with L43P, R72Q
# HOXB9 [13] = molecular target: HOXB9 (Homo sapiens, UniProt P17482 171-250, R186Q)
# Chain of HOXB9 (Homo sapiens, UniProt P17482 171-250, R186Q) (P17482 171-250 R186Q): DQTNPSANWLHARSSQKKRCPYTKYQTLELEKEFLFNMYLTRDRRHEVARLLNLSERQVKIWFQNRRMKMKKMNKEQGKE
# PITX2 = PITX2 (Homo sapiens, UniProt Q99697 72-157)
# NKX2-5 = NKX2-5 (Homo sapiens, UniProt P52952 125-210)
# Chain of NKX2-5 (P52952 125-210): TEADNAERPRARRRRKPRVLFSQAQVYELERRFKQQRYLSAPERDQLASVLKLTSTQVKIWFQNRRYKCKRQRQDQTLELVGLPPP
# HOXC9 [14] = molecular target: HOXC9 (Homo sapiens, UniProt P31274 178-260, K195R)
# Chain of HOXC9 (Homo sapiens, UniProt P31274 178-260, K195R) (P31274 178-260 K195R): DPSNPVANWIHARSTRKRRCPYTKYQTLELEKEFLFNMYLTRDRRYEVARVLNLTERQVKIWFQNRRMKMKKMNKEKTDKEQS
# NKX2-6 = molecular target: T8, NKX2-6 (Homo sapiens, UniProt A6NCS4 118-204, R150C)
# T8 sequence: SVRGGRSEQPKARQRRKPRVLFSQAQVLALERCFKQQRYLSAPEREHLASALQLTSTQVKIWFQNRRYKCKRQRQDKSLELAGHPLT
# HOXC9 [15] = molecular target: HOXC9 (Homo sapiens, UniProt P31274 178-260)
# Chain of HOXC9 (Homo sapiens, UniProt P31274 178-260) (P31274 178-260): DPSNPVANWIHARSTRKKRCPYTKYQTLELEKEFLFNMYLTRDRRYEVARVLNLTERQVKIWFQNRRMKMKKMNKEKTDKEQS
# ALX1 [16] = molecular target: ALX1 (Homo sapiens, UniProt Q15699 118-204, L144V)
# Chain of ALX1 (Homo sapiens, UniProt Q15699 118-204, L144V) (Q15699 118-204 L144V): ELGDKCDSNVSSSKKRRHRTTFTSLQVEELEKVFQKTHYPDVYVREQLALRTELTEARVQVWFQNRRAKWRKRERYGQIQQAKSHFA
# HOXC9 [17] = molecular target: HOXC9 (Homo sapiens, UniProt P31274 178-260, R193K)
# Chain of HOXC9 (Homo sapiens, UniProt P31274 178-260, R193K) (P31274 178-260 R193K): as the sequence (P31274 178-260) above, with R16K counted along it
# ALX1 [18] = molecular target: ALX1 (Homo sapiens, UniProt Q15699 118-204, L144R)
# Chain of ALX1 (Homo sapiens, UniProt Q15699 118-204, L144R) (Q15699 118-204 L144R): as the sequence (Q15699 118-204 L144V) above, with V27R counted along it
# HOXC9 [19] = molecular target: HOXC9 (Homo sapiens, UniProt P31274 178-260, R222W)
# Chain of HOXC9 (Homo sapiens, UniProt P31274 178-260, R222W) (P31274 178-260 R222W): as the sequence (P31274 178-260) above, with R45W counted along it
# ALX1 [20] = molecular target: ALX1 (Homo sapiens, UniProt Q15699 118-204)
# Chain of ALX1 (Homo sapiens, UniProt Q15699 118-204) (Q15699 118-204): as the sequence (Q15699 118-204 L144V) above, with V27L counted along it
# Chain of CRX (Homo sapiens, UniProt O43186 26-111) (O43186 26-111): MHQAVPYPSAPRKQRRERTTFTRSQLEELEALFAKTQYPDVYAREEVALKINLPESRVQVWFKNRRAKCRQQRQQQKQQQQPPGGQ
# Chain of CRX (Homo sapiens, UniProt O43186 26-111, E42D) (O43186 26-111 E42D): as the sequence (O43186 26-111) above, with E17D counted along it
# Chain of CRX (Homo sapiens, UniProt O43186 26-111, R41L) (O43186 26-111 R41L): as the sequence (O43186 26-111) above, with R16L counted along it
sequence,measurement,setting,value
AGTGCACG,binding signal,CRX [1],"8.25 upbm affinity estimate (log intensity, higher = more binding, comparable within an allelic series)"
same,binding signal,CRX [2],"8.27 upbm affinity estimate (log intensity, higher = more binding, comparable within an allelic series)"
same,binding signal,CRX [3],"8.23 upbm affinity estimate (log intensity, higher = more binding, comparable within an allelic series)"
CAGGCTAG,binding signal,CRX [1],"8.3 upbm affinity estimate (log intensity, higher = more binding, comparable within an allelic series)"
same,binding signal,CRX [2],"8.21 upbm affinity estimate (log intensity, higher = more binding, comparable within an allelic series)"
same,binding signal,CRX [3],"8.16 upbm affinity estimate (log intensity, higher = more binding, comparable within an allelic series)"
ACACTACC,binding signal,CRX [1],"8.32 upbm affinity estimate (log intensity, higher = more binding, comparable within an allelic series)"
same,binding signal,CRX [2],"8.19 upbm affinity estimate (log intensity, higher = more binding, comparable within an allelic series)"
same,binding signal,CRX [3],"8.34 upbm affinity estimate (log intensity, higher = more binding, comparable within an allelic series)"
CACCGCGG,binding signal,NKX2-4 [4],"9.48 upbm affinity estimate (log intensity, higher = more binding, comparable within an allelic series)"
same,binding signal,VENTX [5],"8.21 upbm affinity estimate (log intensity, higher = more binding, comparable within an allelic series)"
same,binding signal,HOXB9 [6],"8.56 upbm affinity estimate (log intensity, higher = more binding, comparable within an allelic series)"
same,binding signal,VENTX [7],"8.03 upbm affinity estimate (log intensity, higher = more binding, comparable within an allelic series)"
same,binding signal,NKX2-4 [8],"9.5 upbm affinity estimate (log intensity, higher = more binding, comparable within an allelic series)"
same,binding signal,VENTX [9],"8.12 upbm affinity estimate (log intensity, higher = more binding, comparable within an allelic series)"
same,binding signal,NKX2-4 [10],"9.48 upbm affinity estimate (log intensity, higher = more binding, comparable within an allelic series)"
same,binding signal,HOXB9 [11],"8.55 upbm affinity estimate (log intensity, higher = more binding, comparable within an allelic series)"
same,binding signal,NKX2-4 [12],"9.54 upbm affinity estimate (log intensity, higher = more binding, comparable within an allelic series)"
same,binding signal,HOXB9 [13],"8.55 upbm affinity estimate (log intensity, higher = more binding, comparable within an allelic series)"
GAATAAAC,binding signal,CRX [1],"10 upbm affinity estimate (log intensity, higher = more binding, comparable within an allelic series)"
same,binding signal,CRX [2],"9.83 upbm affinity estimate (log intensity, higher = more binding, comparable within an allelic series)"
same,binding signal,CRX [3],"9.51 upbm affinity estimate (log intensity, higher = more binding, comparable within an allelic series)"
AGAGGGCC,binding signal,NKX2-4 [4],"11.7 upbm affinity estimate (log intensity, higher = more binding, comparable within an allelic series)"
same,binding signal,HOXB9 [6],"8.51 upbm affinity estimate (log intensity, higher = more binding, comparable within an allelic series)"
same,binding signal,NKX2-4 [8],"12 upbm affinity estimate (log intensity, higher = more binding, comparable within an allelic series)"
same,binding signal,NKX2-4 [10],"11.7 upbm affinity estimate (log intensity, higher = more binding, comparable within an allelic series)"
same,binding signal,HOXB9 [11],"8.69 upbm affinity estimate (log intensity, higher = more binding, comparable within an allelic series)"
same,binding signal,NKX2-4 [12],"11.9 upbm affinity estimate (log intensity, higher = more binding, comparable within an allelic series)"
same,binding signal,HOXB9 [13],"8.57 upbm affinity estimate (log intensity, higher = more binding, comparable within an allelic series)"
TGCGTCCA,binding signal,CRX [1],"8.29 upbm affinity estimate (log intensity, higher = more binding, comparable within an allelic series)"
same,binding signal,CRX [2],"8.26 upbm affinity estimate (log intensity, higher = more binding, comparable within an allelic series)"
same,binding signal,CRX [3],"8.23 upbm affinity estimate (log intensity, higher = more binding, comparable within an allelic series)"
AGAAGGAG,binding signal,CRX [1],"8.23 upbm affinity estimate (log intensity, higher = more binding, comparable within an allelic series)"
same,binding signal,CRX [2],"8.28 upbm affinity estimate (log intensity, higher = more binding, comparable within an allelic series)"
same,binding signal,CRX [3],"8.25 upbm affinity estimate (log intensity, higher = more binding, comparable within an allelic series)"
AGGCTTAA,binding signal,CRX [1],"12.8 upbm affinity estimate (log intensity, higher = more binding, comparable within an allelic series)"
same,binding signal,CRX [3],"12.1 upbm affinity estimate (log intensity, higher = more binding, comparable within an allelic series)"
CGCTAATC,binding signal,CRX [1],"12.8 upbm affinity estimate (log intensity, higher = more binding, comparable within an allelic series)"
same,binding signal,PITX2,"12.2 upbm affinity estimate (log intensity, higher = more binding, comparable within an allelic series)"
same,binding signal,CRX [3],"12.3 upbm affinity estimate (log intensity, higher = more binding, comparable within an allelic series)"
GGTGCTTA,binding signal,CRX [1],"11 upbm affinity estimate (log intensity, higher = more binding, comparable within an allelic series)"
same,binding signal,CRX [2],"10.9 upbm affinity estimate (log intensity, higher = more binding, comparable within an allelic series)"
same,binding signal,CRX [3],"10.4 upbm affinity estimate (log intensity, higher = more binding, comparable within an allelic series)"
same,binding signal,NKX2-5,"10.4 upbm affinity estimate (log intensity, higher = more binding, comparable within an allelic series)"
CGCCCCTC,binding signal,CRX [1],"8.34 upbm affinity estimate (log intensity, higher = more binding, comparable within an allelic series)"
same,binding signal,CRX [2],"8.45 upbm affinity estimate (log intensity, higher = more binding, comparable within an allelic series)"
same,binding signal,CRX [3],"8.42 upbm affinity estimate (log intensity, higher = more binding, comparable within an allelic series)"
GCTGCCGA,binding signal,NKX2-4 [4],"9.14 upbm affinity estimate (log intensity, higher = more binding, comparable within an allelic series)"
same,binding signal,HOXC9 [14],"9.65 upbm affinity estimate (log intensity, higher = more binding, comparable within an allelic series)"
same,binding signal,NKX2-4 [8],"9.11 upbm affinity estimate (log intensity, higher = more binding, comparable within an allelic series)"
same,binding signal,NKX2-4 [10],"9.11 upbm affinity estimate (log intensity, higher = more binding, comparable within an allelic series)"
same,binding signal,NKX2-6,"9.17 upbm affinity estimate (log intensity, higher = more binding, comparable within an allelic series)"
same,binding signal,HOXC9 [15],"9.69 upbm affinity estimate (log intensity, higher = more binding, comparable within an allelic series)"
same,binding signal,ALX1 [16],"6.5 upbm affinity estimate (log intensity, higher = more binding, comparable within an allelic series)"
same,binding signal,HOXC9 [17],"9.57 upbm affinity estimate (log intensity, higher = more binding, comparable within an allelic series)"
same,binding signal,ALX1 [18],"6.4 upbm affinity estimate (log intensity, higher = more binding, comparable within an allelic series)"
same,binding signal,NKX2-4 [12],"9.29 upbm affinity estimate (log intensity, higher = more binding, comparable within an allelic series)"
same,binding signal,HOXC9 [19],"9.8 upbm affinity estimate (log intensity, higher = more binding, comparable within an allelic series)"
same,binding signal,ALX1 [20],"6.43 upbm affinity estimate (log intensity, higher = more binding, comparable within an allelic series)"
CTGGGGGC,binding signal,NKX2-4 [4],"9.39 upbm affinity estimate (log intensity, higher = more binding, comparable within an allelic series)"
same,binding signal,HOXB9 [6],"8.38 upbm affinity estimate (log intensity, higher = more binding, comparable within an allelic series)"
same,binding signal,NKX2-4 [8],"9.45 upbm affinity estimate (log intensity, higher = more binding, comparable within an allelic series)"
same,binding signal,NKX2-4 [10],"9.5 upbm affinity estimate (log intensity, higher = more binding, comparable within an allelic series)"
same,binding signal,HOXB9 [11],"8.3 upbm affinity estimate (log intensity, higher = more binding, comparable within an allelic series)"
same,binding signal,NKX2-4 [12],"9.37 upbm affinity estimate (log intensity, higher = more binding, comparable within an allelic series)"
same,binding signal,HOXB9 [13],"8.44 upbm affinity estimate (log intensity, higher = more binding, comparable within an allelic series)"
GGGCTTAA,binding signal,CRX [1],"12.7 upbm affinity estimate (log intensity, higher = more binding, comparable within an allelic series)"
same,binding signal,PITX2,"12.7 upbm affinity estimate (log intensity, higher = more binding, comparable within an allelic series)"
same,binding signal,CRX [3],"12.1 upbm affinity estimate (log intensity, higher = more binding, comparable within an allelic series)"
